Values joined by “and” are separate entries in the source; they are usually repeats but may differ in a detail not shown here. Equal entries are not always repeated. Results filed as inconclusive are left out. Where a structure was tested more than once in an assay, its records may differ in their call. Active and inactive are the calls of the source. Unless noted, calls follow the shape of the full dose curve.

Experiment [1] addresses Nuclear receptor subfamily 1 group I member 3 (Homo sapiens) (UniProt Q14994). As to the kind of experiment: qHTS assay to identify small molecule antagonists of the constitutive androstane receptor (CAR) signaling pathway (AID 1224838; active = well fitted curve in the direction sought with a large enough effect in the repeat runs; an effect the other way counts as inactive or inconclusive; also: nearly all actives have a fitted effect of over 40% in size; also: potency is read from the fitted curve at half-maximal effect). In a few lines: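 CITCO-stimulated (50 nM final) HepG2 cells stably transfected with hCAR and CYP2B6-2.2kb luciferase were exposed to compounds at 15 concentrations for 24 h at 37 C/5% CO2. A luciferase reagent was added and luminescence recorded after 30 min.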
(In general: qHTS replaces the single test concentration by a dilution series.)

Experiment [2] shares this target. The experiment in a line: qHTS assay to identify small molecule agonists of the constitutive androstane receptor (CAR) signaling pathway (AID 1224839; active = well fitted curve in the direction sought with a large enough effect in the repeat runs; an effect the other way counts as inactive or inconclusive; also: nearly all actives have a fitted effect of over 15% in size; also: potency is read from the fitted curve at half-maximal effect;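 as to activation: HepG2 cells stably carrying human CAR and a CYP2B6 luciferase reporter; series mostly up to about 92 µM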). The procedure, abridged: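 Luminescence read-out (ONE-Glo, 30 min, room temperature) from double-stable HepG2-CYP2B6-hCAR cells exposed 24 h to 15-point compound series in presence of 0.75 uM PK11195 final.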
Experiment [3] can be described thus: qHTS assay to identify small molecule antagonists of the estrogen related receptor signaling pathway with the pleiotropic PPARgamma coactivator (PGC) from Tox21 10K library - cell viability counter screen (AID 1224840; active = well fitted cell-killing curve with a large enough effect in the repeat runs, not every such curve was filed as active; also: nearly all actives have a fitted effect of over 40% in size). In a few lines: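 Viability counter screen, PGC/ERR cells: 17.5 h compound exposure at 37 C, CellTiter-Fluor fluorescence endpoint.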
For experiment [4], the target named is Thyrotropin receptor (Homo sapiens) (UniProt P16473). As to the kind of experiment: qHTS assay to identify small molecule agonists of the thyroid stimulating hormone receptor (TSHR) signaling pathway (AID 1224843). Also: nearly all actives have a fitted effect of over 45% in size. The procedure, abridged:
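Compounds are titrated over 15 concentrations, in triplicate, onto TSHR-HEK293 cells seeded at 800/well. Plates sit 30 min at room temperature before cAMP-d2 and anti-cAMP cryptate are added; signal is read after a further hour.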

Experiment [5] is described as follows: qHTS assay to identify small molecule agonists of the hypoxia (HIF-1) signaling pathway - cell viability counter screen (AID 1224844). Also: nearly all actives have a fitted effect of over 50% in size. The procedure, abridged: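 Same wells as the HIF-1 reporter screen; ME-180 cells carrying HRE-bla, 17 hr treatment at 37C; CellTiter-Glo luminescence read after 30 min at room temperature.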
The nature of experiment [6]: qHTS assay to identify small molecule agonists of H2AX (AID 1224845; active = well fitted activation curve with a large enough effect in the signal ratio in the repeat runs, not every such curve was filed as active; the % refers to the signal ratio; also: potency is read from the fitted curve at half-maximal effect). The procedure, abridged:
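Wild-type CHO-K1 cells plated overnight, then exposed 3 hr at 37C to compounds at 15 concentrations (0.76% DMSO). Lysed, then HTRF anti-pH2AX(S139)-cryptate/anti-H2AX-d2 detection after 24 hr at room temperature; emissions 665 and 620 nm.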

Experiment [7] can be described thus: qHTS assay to identify small molecule agonists of the hypoxia (HIF-1) signaling pathway (AID 1224846; active = well fitted activation curve with a large enough effect in the signal ratio in the repeat runs, not every such curve was filed as active; the % refers to the signal ratio). The procedure, abridged: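 In ME-180 cells bearing an HRE-bla construct, 17 h treatment with DMSO-dissolved compounds at 37C was followed by CCF4-AM loading to quantify reporter induction.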
The nature of experiment [8]: qHTS assay to identify small molecule agonists of H2AX - cell viability counter screen (AID 1224847). Also: nearly all actives have a fitted effect of over 30% in size. Also: potency is read from the fitted curve at half-maximal effect. The procedure, abridged:
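CHO-K1 wt, 1000 cells/well, o/n 37C; cpds 15 conc, 3 h 37C, 0.76% DMSO; CellTiter-Glo, 30 min RT, luminescence.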

The nature of experiment [9]: qHTS assay to identify small molecule antagonists of the estrogen related receptor signaling pathway with the pleiotropic PPARgamma coactivator (PGC) from Tox21 10K library (AID 1224841; call rule not given here; also: actives are mostly falling curves and most rising ones were filed inactive; nearly all actives have a fitted effect of over 50% in size; also: potency is read from the fitted curve at half-maximal effect). In a few lines: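 In the PGC/ERR line, DMSO solutions of test chemicals are pin-delivered to 2,000 cells/well six hours after dispensing. Following eighteen hours' incubation, One-Glo reagent is added and luminescence recorded.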

Experiment [10] can be described thus: qHTS assay to identify small molecule agonists of the estrogen related receptor signaling pathway with the pleiotropic PPARgamma coactivator (PGC) from Tox21 10K library (AID 1224842; active = well fitted curve in the direction sought with a large enough effect in the repeat runs; an effect the other way counts as inactive or inconclusive; also: nearly all actives have a fitted effect of over 15% in size). The procedure, abridged: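 PGC/ERR reporter cells (NTP line) were seeded 2,000 per well, rested 6 h at 37 C/5% CO2, then pin-dosed with compounds in DMSO for 18 h at 37 C; luciferase read by One-Glo luminescence after 30 min at room temperature.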

Sequence of Thyrotropin receptor (Homo sapiens) (P16473 whole entry, looked up): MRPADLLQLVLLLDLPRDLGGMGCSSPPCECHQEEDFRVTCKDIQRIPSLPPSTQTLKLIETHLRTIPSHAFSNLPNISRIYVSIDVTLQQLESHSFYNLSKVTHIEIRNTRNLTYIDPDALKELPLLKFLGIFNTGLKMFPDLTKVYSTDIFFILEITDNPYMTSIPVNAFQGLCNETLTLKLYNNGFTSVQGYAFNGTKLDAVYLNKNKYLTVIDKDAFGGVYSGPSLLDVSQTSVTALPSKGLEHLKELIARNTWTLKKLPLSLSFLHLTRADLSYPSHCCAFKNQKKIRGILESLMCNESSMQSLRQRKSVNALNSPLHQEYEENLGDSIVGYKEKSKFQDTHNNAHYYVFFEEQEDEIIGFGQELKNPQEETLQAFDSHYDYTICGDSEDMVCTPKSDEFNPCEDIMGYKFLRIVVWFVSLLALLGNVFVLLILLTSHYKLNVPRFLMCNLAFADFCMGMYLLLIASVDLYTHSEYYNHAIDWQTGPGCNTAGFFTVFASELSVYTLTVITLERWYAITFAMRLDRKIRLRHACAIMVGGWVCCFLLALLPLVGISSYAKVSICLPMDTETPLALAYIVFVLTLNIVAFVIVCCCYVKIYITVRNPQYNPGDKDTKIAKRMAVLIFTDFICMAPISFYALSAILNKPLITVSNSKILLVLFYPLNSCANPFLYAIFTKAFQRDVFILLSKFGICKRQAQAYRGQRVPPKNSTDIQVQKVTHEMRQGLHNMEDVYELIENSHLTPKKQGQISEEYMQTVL
Sequence of Nuclear receptor subfamily 1 group I member 3 (Homo sapiens) (Q14994 whole entry, looked up): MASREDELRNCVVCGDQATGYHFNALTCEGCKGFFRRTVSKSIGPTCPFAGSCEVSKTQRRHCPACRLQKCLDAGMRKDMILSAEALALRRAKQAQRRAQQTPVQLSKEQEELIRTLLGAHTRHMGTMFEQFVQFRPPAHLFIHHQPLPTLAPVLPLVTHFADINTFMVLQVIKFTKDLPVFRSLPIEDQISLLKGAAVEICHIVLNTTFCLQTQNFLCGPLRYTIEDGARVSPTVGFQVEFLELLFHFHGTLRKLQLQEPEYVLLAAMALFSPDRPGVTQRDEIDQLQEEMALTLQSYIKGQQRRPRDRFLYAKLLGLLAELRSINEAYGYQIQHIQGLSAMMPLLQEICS

`CCCCC(CC)COC(=O)CCCCC(=O)OCC(CC)CCCC` (stereo not given): the Potency entry in [1], in experiment [2], in experiment [3], in experiment [4], in experiment [5] and in experiment [6] was “inactive” in each case. In addition, the Potency result in experiment [8] was “inactive”. In addition, the result in experiment [7] was inactive.
`C#CCN(C)Cc1ccccc1`: the Potency result in [1], in [2], in experiment [3], in experiment [4], in experiment [5] and in experiment [6] was “inactive” throughout. Besides, in experiment [8], the Potency result is “inactive”.
For `CCCCOC(=O)COc1ccc(Cl)cc1Cl`, the Potency entry in experiment [1], in experiment [2], in [3], in experiment [5] and in [6] was “inactive” throughout. Besides, the outcome in experiment [7] was inactive.
Take `CC(=O)c1ccccc1`: the Potency entry in [1], in experiment [2], in experiment [3], in experiment [4], in experiment [5] and in [6] was “inactive” each time. Besides, the Potency result in experiment [8] is “inactive”. Besides, the molecule was called inactive in experiment [7].
In the case of `Cc1ccc(N(C)C)cc1`, the Potency entry in experiment [1], in experiment [3], in experiment [4], in [5] and in experiment [6] was “inactive” each time. In addition, in experiment [2], the Potency result was “inactive and 27.3 µM (active)”. For the same molecule, the molecule was classed as inactive in experiment [7].
Turning to `O=C(O)c1cc(O)c(O)c(O)c1`, the Potency entry in experiment [1], in [2], in experiment [3], in experiment [4], in experiment [5] and in [8] was “inactive” in each case. For the same molecule, in [7], the molecule was called inactive.
Turning to `Oc1cccc2ccccc12`, the Potency entry in [1], in experiment [3], in [4] and in [5] was “inactive” in each case. The Potency in experiment [2] is 62.8 µM (active) and 61.1 µM (active); in experiment [6], 103 µM (active). For the same molecule, the molecule was classed as inactive in [7].
For `CC1CCC(C(C)C)C(O)C1` (stereo not given), the Potency result in [1], in [2], in experiment [3], in experiment [4], in experiment [5] and in [6] was “inactive” in each case. Further, the Potency result in experiment [8] is “inactive”. In addition, the molecule was classed as inactive in experiment [7].
Take `CCCCCCOCCO`: the Potency entry in experiment [1], in experiment [2], in experiment [3], in experiment [5], in experiment [6] and in experiment [8] was “inactive” throughout. The call in experiment [7] was inactive.
Turning to `CCCCCC(N)=O`, the Potency result in experiment [1], in experiment [2], in experiment [3], in experiment [4], in experiment [5] and in experiment [6] was “inactive” in each case. In experiment [8], the Potency entry was “inactive”. Also, in experiment [7], the call was inactive.
As to `CCc1ccc(CCOc2ccc(CC3SC(=O)NC3=O)cc2)nc1` (stereo not given), the Potency result in experiment [1], in experiment [2], in experiment [3], in [5], in experiment [6] and in [8] was “inactive” in each case. In addition, the call in experiment [7] was inactive.
As for `C=C(C)C(=O)OCCOCCOCCOC(=O)C(=C)C`, the Potency result in experiment [1], in experiment [2], in experiment [3], in experiment [4], in experiment [5] and in experiment [6] was “inactive” in each case. The Potency entry in experiment [8] is “inactive”. In addition, in experiment [7], the outcome was inactive.
On to `O=C=NCCCCCCN=C=O`, for which the Potency in [1] is 23.8 µM (active) and inactive. The Potency result in [2], in experiment [3], in experiment [4], in experiment [5] and in experiment [6] was “inactive” throughout. The outcome in experiment [7] was inactive.
For `C[C@H]1C[C@H]2[C@@H]3CCC4=CC(=O)C=C[C@]4(C)[C@@]3(F)[C@@H](O)C[C@]2(C)[C@@]1(O)C(=O)CO`, the Potency result in [1], in experiment [2], in experiment [3], in [5] and in experiment [6] was “inactive” throughout.
On to `CCCCCCCCC/C=C/CC1CC(=O)OC1=O` (stereo not given), for which the Potency result in experiment [1], in experiment [2], in experiment [3], in [4], in experiment [5] and in experiment [6] was “inactive” in each case. In addition, in experiment [8], the Potency result was “inactive”. Also, the result in [7] was inactive.
Consider `C=C(C)C(=O)Nc1ccc(Cl)c(Cl)c1`, for which the Potency result in [1], in experiment [3], in experiment [4], in experiment [5] and in [6] was “inactive” throughout. Also, the Potency is 55 µM (active) and 48.4 µM (active) in [2]; 102 µM (active) in [8]. In [7], the result was inactive.
Consider `CCN(CC)c1ccc(C(=O)c2ccccc2C(=O)O)c(O)c1`, for which the Potency entry in experiment [1], in experiment [3], in experiment [4], in experiment [5], in [6] and in experiment [8] was “inactive” each time. The Potency in experiment [2] is 61.3 µM (active) and 34.4 µM (active).
As for `CC1CCC2CC1C2(C)C` (stereo not given), the Potency result in experiment [1], in experiment [2], in experiment [3], in experiment [4], in [5] and in experiment [6] was “inactive” throughout. In addition, in experiment [8], the Potency entry was “inactive”. Besides, the outcome in [7] was inactive.
As for `CCCCCCCC(=O)OC`, the Potency result in [1], in experiment [2], in [3], in [4], in [5] and in experiment [6] was “inactive” each time. For the same molecule, the Potency result in experiment [8] is “inactive”. In experiment [7], the molecule was called inactive.
Consider `O=[N+]([O-])c1ccc(/C=C/c2ccc([N+](=O)[O-])cc2S(=O)(=O)O)c(S(=O)(=O)O)c1`, for which the Potency entry in experiment [1], in experiment [2], in experiment [3], in experiment [5] and in [8] was “inactive” throughout. In addition, the result in [7] was inactive.
Turning to `COc1ccc(NC(C)=O)cc1N`, the Potency result in experiment [1], in [2], in [3], in [4], in experiment [5] and in [6] was “inactive” each time. In experiment [8], the Potency entry was “inactive”. Besides, in [7], the outcome was inactive.
With `O=c1[nH]c(=O)n([C@H]2CCCO2)cc1F`, the Potency result in experiment [1], in [2], in experiment [3], in [4], in experiment [5] and in experiment [6] was “inactive” each time. Also, in experiment [8], the Potency result was “inactive”. In [7], the call was inactive.
For the molecule `CCCSc1ccc2nc(NC(=O)OC)[nH]c2c1`, the Potency result in [1], in experiment [3] and in experiment [5] was “inactive” each time. Moreover, the Potency in [2] is 9.44 µM (active). Also, the molecule was called inactive in experiment [7].
Consider `O=C(O)c1cc(=O)c2c(OCC(O)COc3cccc4oc(C(=O)O)cc(=O)c34)cccc2o1`, for which the Potency result in experiment [1], in [2], in [3], in [4], in experiment [5] and in experiment [6] was “inactive” throughout. For the same molecule, the Potency result in experiment [8] is “inactive”.
Regarding `CCCCCOC(C)=O`, the Potency in [1] is 2.2 µM (active) and inactive. For the same molecule, the Potency entry in [2], in [3], in experiment [4], in experiment [5], in [6] and in experiment [8] was “inactive” each time. The outcome in experiment [7] was inactive.
On to `O=C(OCCOCCOC(=O)c1ccccc1)c1ccccc1`, for which the Potency result in experiment [1], in experiment [2], in [3], in [5] and in experiment [6] was “inactive” each time. For the same molecule, in [7], the molecule was called inactive.
Regarding `O=C(O)c1ccc2c(c1)C(=O)OC2=O`, the Potency result in experiment [3], in experiment [4], in [5] and in experiment [6] was “inactive” in each case. Also, the result in experiment [7] was inactive.
On to `c1c[nH]cn1`, for which the Potency entry in [3], in experiment [5], in [6] and in experiment [8] was “inactive” each time. Further, in experiment [7], the molecule was called inactive.
For the molecule `COc1cc(Cc2cnc(N)nc2N)cc(OC)c1OC`, the Potency entry in experiment [3], in experiment [4], in [5], in [6] and in experiment [8] was “inactive” each time.
On to `CCCCCCCCCCCCCCCO`, for which the Potency result in experiment [3], in [4], in experiment [5], in [6] and in experiment [8] was “inactive” each time. Also, the Potency in [9] was 69.1 µM (active) and inactive. For the same molecule, the call in experiment [10] and in experiment [7] was inactive.

(Values after PubChem BioAssay (Tox21).)
